The supplement of paper PMC11732987, “Enantioselective OTUD7B fragment discovery through chemoproteomics screening and high-throughput optimisation” (Communications Chemistry, 2025)

Columns and labels:
Assay in all cases: log2 ratio of Biotin-Ahx-Ub-VS probe labelling (fragment/DMSO); higher = less target engagement (more negative = stronger competition), active = hit call of the paper (q ≤ 0.05, log2 ratio ≤ -1)
Conditions in all cases: compound concentration: 200 uM; treatment time: 3 h
USP42 = molecular target: T1, USP42 (UniProt Q9H9J4)
T1 sequence (whole entry): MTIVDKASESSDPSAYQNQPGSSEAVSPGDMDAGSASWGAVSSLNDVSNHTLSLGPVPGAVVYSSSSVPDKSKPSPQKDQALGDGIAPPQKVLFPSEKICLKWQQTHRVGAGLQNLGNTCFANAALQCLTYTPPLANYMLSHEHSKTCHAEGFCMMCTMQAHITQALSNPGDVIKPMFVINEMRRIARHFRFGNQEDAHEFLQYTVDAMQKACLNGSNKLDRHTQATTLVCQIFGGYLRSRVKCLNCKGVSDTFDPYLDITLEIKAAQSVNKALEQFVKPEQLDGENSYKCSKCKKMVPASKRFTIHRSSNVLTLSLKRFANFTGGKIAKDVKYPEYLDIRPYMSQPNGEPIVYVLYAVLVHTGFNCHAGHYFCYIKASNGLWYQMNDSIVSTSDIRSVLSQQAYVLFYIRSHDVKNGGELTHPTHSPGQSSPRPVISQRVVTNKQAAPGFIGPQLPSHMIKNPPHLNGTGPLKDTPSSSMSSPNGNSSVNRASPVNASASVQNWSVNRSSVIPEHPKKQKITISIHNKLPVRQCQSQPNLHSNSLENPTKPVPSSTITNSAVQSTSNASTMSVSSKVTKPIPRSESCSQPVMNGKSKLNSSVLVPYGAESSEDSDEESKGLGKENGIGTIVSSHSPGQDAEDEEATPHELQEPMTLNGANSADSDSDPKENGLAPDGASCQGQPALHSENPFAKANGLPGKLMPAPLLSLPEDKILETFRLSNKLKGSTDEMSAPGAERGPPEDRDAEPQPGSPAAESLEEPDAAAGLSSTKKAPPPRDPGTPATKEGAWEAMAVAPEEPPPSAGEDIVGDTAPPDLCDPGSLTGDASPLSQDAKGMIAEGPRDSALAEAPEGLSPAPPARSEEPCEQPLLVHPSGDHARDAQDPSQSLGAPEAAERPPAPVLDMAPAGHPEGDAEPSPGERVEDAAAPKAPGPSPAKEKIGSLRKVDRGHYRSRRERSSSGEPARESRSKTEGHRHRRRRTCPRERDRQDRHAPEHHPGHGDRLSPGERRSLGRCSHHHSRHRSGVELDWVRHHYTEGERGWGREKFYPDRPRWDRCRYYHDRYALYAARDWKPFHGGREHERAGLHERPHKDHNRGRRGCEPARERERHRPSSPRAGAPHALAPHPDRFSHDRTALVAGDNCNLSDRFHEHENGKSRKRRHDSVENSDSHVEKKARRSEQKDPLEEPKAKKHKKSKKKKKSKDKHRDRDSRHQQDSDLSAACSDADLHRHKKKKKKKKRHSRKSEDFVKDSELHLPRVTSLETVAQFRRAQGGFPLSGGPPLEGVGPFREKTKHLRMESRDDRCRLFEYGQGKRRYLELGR
Procedure, shortened: (§1)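 HEK293T lysate, 495 µg per sample in Tris/CHAPS/IGEPAL buffer with protease inhibitors, was treated in triplicate with fragment at 200 µM or vehicle for 3 h and then with Biotin-Ahx-Ub-VS at 0.5 µM final for 1 h. Labelled DUBs were NeutrAvidin-enriched, digested with LysC and trypsin, and run by diaPASEF LC-MS/MS. Spectronaut label-free quantities were global-median-normalised, and values are average log2 fragment/vehicle ratios by unpaired t-test on proteins with ≥2 unique peptides.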

USP46 = USP46 (UniProt P62068)
Procedure, shortened: as §1

USP47 = molecular target: T2, USP47 (UniProt Q96K76)
T2 sequence (whole entry): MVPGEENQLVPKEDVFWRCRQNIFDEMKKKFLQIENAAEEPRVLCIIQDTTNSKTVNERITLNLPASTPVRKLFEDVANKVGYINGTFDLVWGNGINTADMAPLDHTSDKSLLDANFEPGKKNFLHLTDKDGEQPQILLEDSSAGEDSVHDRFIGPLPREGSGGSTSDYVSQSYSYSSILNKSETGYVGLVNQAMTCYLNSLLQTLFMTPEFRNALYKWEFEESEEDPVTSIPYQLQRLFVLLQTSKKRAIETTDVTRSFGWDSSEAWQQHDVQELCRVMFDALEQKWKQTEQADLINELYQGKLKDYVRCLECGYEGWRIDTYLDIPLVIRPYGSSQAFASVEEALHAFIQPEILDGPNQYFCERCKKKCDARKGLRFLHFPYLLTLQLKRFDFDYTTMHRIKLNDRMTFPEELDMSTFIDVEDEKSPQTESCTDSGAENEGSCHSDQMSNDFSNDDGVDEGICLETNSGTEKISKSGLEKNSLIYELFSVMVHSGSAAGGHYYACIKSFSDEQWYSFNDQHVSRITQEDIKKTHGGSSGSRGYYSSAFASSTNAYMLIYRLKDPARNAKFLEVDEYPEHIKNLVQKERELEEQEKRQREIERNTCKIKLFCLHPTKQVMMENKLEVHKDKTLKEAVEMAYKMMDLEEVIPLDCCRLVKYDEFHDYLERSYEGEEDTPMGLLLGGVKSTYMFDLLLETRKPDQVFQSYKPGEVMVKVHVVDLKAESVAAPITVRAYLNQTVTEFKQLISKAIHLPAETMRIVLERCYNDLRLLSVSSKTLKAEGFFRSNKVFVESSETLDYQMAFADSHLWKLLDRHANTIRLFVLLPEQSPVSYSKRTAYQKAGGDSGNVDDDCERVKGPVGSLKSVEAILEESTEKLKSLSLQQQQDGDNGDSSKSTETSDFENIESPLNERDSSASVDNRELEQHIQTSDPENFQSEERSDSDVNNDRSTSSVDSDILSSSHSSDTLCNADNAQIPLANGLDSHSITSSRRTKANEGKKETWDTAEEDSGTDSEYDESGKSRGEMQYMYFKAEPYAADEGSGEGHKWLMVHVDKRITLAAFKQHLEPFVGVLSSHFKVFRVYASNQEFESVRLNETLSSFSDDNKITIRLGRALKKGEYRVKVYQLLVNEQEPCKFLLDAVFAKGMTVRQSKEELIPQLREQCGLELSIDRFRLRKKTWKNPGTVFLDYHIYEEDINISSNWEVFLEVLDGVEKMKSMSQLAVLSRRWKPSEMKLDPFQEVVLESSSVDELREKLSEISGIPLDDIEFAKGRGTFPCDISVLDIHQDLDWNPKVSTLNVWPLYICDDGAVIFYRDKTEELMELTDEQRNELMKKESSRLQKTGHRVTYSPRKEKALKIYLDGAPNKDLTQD
Procedure, shortened: as §1

USP48 = molecular target: T3, USP48 (UniProt Q86UV5)
T3 sequence (whole entry): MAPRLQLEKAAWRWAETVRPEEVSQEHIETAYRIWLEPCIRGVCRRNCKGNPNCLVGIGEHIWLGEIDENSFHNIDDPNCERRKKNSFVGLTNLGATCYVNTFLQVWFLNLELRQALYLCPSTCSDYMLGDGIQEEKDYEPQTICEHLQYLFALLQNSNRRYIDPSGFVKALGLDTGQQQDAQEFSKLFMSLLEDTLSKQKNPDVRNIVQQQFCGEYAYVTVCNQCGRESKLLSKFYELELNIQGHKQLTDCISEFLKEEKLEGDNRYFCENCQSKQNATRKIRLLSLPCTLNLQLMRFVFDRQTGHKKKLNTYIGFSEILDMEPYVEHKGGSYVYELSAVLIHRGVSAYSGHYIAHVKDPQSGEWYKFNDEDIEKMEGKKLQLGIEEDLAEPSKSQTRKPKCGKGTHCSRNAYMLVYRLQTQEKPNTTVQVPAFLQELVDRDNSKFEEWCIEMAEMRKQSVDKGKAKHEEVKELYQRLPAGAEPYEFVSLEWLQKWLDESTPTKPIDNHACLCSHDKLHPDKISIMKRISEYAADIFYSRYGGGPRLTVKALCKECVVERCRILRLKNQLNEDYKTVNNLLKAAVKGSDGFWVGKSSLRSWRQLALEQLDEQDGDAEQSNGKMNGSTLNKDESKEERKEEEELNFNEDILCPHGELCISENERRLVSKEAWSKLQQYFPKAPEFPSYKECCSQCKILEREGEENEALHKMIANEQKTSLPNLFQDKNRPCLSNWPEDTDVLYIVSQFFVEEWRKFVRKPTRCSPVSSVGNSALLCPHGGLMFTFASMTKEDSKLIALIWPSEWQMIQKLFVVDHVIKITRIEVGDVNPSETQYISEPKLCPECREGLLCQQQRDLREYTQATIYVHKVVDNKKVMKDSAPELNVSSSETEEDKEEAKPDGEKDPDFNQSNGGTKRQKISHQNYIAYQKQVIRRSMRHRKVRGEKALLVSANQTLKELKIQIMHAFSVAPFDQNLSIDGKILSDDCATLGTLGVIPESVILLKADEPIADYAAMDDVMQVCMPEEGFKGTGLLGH
Procedure, shortened: as §1

USP5 = molecular target: T4, USP5 (UniProt P45974)
T4 sequence (whole entry): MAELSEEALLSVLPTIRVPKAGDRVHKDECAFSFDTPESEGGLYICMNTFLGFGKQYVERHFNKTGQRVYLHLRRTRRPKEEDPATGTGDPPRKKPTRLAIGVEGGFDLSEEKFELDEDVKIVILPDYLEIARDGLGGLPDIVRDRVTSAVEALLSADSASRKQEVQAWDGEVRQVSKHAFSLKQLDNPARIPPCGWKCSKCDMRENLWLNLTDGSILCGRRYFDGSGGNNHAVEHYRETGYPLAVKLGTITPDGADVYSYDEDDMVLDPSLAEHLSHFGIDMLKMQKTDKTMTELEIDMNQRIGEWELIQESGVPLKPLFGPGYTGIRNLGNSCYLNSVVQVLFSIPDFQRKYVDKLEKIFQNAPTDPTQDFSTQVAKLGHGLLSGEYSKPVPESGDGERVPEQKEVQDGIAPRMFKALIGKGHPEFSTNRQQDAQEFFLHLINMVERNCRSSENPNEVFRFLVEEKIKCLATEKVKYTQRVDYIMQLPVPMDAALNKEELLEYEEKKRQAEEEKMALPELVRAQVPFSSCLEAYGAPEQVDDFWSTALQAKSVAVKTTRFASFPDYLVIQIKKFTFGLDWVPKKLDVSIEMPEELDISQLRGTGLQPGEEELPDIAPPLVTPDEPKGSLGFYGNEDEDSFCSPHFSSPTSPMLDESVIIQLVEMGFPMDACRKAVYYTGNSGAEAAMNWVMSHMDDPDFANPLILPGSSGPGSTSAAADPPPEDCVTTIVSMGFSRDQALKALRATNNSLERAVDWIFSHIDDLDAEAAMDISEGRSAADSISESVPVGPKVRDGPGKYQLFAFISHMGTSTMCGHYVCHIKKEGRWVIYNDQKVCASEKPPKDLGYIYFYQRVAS
Procedure, shortened: as §1

USP54 = USP54 (UniProt Q70EL1)
Procedure, shortened: as §1

USP7 = USP7 (UniProt Q93009)
Procedure, shortened: as §1

USP8 = molecular target: T5, USP8 (UniProt P40818)
T5 sequence (whole entry): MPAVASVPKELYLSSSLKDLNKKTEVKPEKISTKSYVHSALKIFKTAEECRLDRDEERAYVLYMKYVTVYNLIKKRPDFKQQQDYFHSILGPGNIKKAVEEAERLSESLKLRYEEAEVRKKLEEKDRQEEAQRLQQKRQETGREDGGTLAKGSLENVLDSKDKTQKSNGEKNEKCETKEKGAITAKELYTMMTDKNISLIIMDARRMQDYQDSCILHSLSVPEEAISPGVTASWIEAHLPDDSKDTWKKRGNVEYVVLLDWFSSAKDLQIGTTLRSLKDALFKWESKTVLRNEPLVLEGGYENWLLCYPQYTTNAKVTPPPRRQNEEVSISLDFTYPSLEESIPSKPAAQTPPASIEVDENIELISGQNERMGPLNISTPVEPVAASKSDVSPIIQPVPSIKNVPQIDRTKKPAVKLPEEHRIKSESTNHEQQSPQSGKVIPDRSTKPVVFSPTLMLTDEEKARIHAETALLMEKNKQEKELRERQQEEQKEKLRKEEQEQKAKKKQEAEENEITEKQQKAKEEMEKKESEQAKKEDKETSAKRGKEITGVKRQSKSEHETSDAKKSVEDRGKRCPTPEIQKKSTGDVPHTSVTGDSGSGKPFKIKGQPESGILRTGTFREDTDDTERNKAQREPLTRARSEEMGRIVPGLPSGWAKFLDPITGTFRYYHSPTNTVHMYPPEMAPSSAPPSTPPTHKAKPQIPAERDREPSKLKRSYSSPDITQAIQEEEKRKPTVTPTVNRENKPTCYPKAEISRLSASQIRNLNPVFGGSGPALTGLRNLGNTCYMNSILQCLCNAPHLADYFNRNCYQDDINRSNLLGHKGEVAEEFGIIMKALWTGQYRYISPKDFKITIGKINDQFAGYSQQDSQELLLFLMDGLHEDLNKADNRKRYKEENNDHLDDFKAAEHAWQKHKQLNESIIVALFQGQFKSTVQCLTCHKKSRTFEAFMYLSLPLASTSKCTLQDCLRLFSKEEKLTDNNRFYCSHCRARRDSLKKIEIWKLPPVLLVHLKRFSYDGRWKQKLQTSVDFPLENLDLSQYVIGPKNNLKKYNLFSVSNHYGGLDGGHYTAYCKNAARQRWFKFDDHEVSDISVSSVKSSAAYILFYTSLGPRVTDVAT
Procedure, shortened: as §1

USP9X = USP9X (UniProt Q93008)
Procedure, shortened: as §1

UniProt O00487 = molecular target: UniProt O00487
Procedure, shortened: as §1

Measured: log2 ratio of Biotin-Ahx-Ub-VS probe labelling

Sequence of USP46 (P62068 whole entry): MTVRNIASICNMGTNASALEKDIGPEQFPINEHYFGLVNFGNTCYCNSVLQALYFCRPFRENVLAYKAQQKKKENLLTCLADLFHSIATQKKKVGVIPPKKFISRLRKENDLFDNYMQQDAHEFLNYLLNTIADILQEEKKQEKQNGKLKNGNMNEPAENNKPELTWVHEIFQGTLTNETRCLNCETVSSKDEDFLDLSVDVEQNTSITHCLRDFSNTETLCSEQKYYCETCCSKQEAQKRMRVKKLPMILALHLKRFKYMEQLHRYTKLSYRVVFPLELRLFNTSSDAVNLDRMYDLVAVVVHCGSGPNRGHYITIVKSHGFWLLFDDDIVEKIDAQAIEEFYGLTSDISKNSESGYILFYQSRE
Sequence of USP7 (Q93009 whole entry, looked up): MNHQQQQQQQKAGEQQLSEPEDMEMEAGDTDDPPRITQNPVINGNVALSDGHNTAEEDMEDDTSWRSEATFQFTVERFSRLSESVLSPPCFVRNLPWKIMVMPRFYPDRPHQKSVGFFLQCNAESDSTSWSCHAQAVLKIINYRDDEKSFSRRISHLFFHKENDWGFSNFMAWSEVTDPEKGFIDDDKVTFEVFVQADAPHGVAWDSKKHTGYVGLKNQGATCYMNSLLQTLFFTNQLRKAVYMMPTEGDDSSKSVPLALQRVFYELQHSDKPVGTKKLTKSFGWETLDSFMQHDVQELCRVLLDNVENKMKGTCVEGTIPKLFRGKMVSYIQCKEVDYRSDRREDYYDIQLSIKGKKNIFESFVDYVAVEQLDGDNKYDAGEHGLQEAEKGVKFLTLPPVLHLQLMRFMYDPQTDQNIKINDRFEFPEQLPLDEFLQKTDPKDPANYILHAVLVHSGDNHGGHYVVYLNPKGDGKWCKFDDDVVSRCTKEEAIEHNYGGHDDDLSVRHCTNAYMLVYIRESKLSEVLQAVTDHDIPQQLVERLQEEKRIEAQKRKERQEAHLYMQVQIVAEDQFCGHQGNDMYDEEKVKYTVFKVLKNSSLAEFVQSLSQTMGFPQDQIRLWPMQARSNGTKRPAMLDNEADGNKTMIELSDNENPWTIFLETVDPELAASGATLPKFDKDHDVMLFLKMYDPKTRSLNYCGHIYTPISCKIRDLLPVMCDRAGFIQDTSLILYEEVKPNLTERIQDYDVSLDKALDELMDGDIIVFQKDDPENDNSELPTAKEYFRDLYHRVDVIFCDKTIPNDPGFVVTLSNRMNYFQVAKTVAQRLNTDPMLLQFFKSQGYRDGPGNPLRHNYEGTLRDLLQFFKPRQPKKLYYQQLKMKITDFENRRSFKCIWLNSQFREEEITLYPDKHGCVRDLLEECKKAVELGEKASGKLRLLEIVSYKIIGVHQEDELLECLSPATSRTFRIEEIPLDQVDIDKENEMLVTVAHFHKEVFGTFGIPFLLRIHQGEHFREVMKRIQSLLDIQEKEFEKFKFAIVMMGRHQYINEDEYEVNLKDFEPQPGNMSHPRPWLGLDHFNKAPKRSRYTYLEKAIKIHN
Sequence of USP9X (Q93008 whole entry): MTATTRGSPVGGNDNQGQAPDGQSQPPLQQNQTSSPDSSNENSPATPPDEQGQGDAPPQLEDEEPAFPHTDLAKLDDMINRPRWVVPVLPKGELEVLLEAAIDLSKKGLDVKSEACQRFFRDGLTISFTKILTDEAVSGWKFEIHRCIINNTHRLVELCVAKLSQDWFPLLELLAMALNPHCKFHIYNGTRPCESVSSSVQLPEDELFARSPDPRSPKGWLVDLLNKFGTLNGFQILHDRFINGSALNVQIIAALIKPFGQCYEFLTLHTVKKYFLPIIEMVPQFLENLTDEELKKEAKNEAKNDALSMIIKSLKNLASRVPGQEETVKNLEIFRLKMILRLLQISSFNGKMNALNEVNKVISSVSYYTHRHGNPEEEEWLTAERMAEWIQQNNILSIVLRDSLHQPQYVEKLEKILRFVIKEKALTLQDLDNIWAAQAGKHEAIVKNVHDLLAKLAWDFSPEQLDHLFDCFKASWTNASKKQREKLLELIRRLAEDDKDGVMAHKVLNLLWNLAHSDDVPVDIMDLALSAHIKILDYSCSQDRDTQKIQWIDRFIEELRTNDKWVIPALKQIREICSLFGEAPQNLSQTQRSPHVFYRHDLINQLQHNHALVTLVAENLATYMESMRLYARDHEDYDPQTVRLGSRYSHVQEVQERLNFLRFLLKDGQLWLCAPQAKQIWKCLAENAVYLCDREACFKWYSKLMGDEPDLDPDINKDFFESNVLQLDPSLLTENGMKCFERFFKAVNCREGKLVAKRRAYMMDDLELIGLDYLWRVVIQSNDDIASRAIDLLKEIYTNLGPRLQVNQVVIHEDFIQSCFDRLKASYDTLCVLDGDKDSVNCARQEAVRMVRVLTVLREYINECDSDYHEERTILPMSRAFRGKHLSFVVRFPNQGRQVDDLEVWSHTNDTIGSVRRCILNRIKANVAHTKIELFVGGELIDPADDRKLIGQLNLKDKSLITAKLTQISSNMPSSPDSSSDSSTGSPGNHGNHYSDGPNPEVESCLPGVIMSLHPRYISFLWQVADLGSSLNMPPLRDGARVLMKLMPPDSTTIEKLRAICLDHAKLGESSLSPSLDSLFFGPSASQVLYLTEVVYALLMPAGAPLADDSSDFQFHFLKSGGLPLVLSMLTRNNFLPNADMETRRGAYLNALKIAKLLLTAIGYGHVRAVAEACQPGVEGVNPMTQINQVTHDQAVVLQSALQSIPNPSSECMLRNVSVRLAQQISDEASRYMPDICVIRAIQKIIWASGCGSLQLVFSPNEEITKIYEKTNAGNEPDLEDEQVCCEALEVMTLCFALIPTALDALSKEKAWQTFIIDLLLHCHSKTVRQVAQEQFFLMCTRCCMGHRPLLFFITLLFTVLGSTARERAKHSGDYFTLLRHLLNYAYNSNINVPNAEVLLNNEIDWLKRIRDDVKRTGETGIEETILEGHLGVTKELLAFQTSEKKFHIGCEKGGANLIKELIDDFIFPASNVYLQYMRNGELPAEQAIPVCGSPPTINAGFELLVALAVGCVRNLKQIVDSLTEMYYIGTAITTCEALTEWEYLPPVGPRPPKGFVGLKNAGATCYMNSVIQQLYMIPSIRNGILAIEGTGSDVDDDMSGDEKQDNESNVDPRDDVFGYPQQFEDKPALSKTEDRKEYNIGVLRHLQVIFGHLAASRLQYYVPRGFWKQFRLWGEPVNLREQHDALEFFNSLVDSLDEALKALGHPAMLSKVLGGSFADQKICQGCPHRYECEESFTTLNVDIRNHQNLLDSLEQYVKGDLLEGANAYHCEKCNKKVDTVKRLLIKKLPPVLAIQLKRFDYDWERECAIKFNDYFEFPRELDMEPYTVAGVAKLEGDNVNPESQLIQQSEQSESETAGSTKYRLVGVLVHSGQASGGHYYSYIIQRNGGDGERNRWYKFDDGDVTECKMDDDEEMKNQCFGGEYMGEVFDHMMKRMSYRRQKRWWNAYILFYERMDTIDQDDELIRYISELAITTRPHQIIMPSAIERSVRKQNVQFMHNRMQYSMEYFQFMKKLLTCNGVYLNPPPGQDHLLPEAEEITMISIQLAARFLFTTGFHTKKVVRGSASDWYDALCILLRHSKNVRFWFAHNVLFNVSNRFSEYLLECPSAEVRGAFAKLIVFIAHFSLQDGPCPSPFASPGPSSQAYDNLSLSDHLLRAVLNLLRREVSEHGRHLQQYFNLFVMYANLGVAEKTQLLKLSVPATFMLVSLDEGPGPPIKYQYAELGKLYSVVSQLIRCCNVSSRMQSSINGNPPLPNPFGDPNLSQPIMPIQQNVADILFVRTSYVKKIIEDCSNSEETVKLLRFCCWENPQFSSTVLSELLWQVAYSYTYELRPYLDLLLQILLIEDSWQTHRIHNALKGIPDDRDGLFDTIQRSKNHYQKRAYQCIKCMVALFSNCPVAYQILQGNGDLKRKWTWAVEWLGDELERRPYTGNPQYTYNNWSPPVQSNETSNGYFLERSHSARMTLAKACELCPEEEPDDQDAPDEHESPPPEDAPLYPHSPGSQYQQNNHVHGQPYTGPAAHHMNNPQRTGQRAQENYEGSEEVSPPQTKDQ
Sequence of UniProt O00487 (O00487 whole entry): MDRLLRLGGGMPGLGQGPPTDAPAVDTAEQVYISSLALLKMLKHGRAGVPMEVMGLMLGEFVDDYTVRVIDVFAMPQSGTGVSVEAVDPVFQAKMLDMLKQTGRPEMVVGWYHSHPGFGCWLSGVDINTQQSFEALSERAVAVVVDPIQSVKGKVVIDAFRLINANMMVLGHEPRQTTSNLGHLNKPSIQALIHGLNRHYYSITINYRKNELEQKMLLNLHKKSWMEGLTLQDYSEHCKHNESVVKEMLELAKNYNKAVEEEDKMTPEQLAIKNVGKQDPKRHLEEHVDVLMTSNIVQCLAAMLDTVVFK

Cc1ccc(CNC(=O)CCl)nc1C.Cl
inactive: USP42 0.369 | USP46 0.12 | USP47 0.076 | USP48 -0.13 | USP5 -0.461 | USP54 -0.18 | USP7 -0.299 | USP8 -0.217 | USP9X 0.0101 | UniProt O00487 -0.156

Cc1cnc2[nH]cc(CCNC(=O)CCl)c2c1
inactive: USP42 0.34 | USP46 -0.0833 | USP47 -0.00951 | USP48 0.00232 | USP5 -0.115 | USP54 0.181 | USP7 -0.0122 | USP8 -0.428 | USP9X -0.0941 | UniProt O00487 0.0974

O=C(CCl)Nc1ccccc1C(F)(F)F
inactive: USP42 0.398 | USP46 0.0498 | USP47 -0.374 | USP48 -0.257 | USP5 -0.323 | USP54 0.637 | USP7 -0.404 | USP8 -0.029 | USP9X -0.0415 | UniProt O00487 -0.162

O=C(CCl)N1CCN2C(=O)CCC2C1 (stereo not given)
inactive: USP42 -0.359 | USP46 0.247 | USP47 -0.0244 | USP48 -0.154 | USP5 0.153 | USP54 0.776 | USP7 -0.0819 | USP8 -0.376 | USP9X -0.098 | UniProt O00487 -0.0865
